The source of these data is PubChem BioAssay (NCATS).

What all share (experiment): Primary qHTS to identify gynecologic anti-cancer compounds using libraries of approved drugs and bioactive compounds (AID 1345084); note: nearly all actives have a fitted effect of over 55% in size
One assay has as its system C33A. The following applies: Gynecologic cancer cell panel viability, ATPlite luminescence, 48 h; series mostly up to 57.5 µM. Put shortly:
(§1)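 Luminescence from the ATPlite ATP-monitoring reagent indicates viable cell number; lower signal means cytotoxicity. Cells received compound 16 h after seeding and were exposed for 48 h across five concentrations.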

In the next assay the test system is CAOV3. The following applies: Gynecologic cancer cell panel viability, ATPlite luminescence, 48 h; series mostly up to 57.5 µM. Put shortly:
as §1
In general terms: In ATP-based viability assays light output follows the ATP content of the culture.

The subject of the next assay is CASKI. Particulars: Gynecologic cancer cell panel viability, ATPlite luminescence, 48 h; series mostly up to 57.5 µM. Put shortly: as §1
A further assay relates to Es-2. The following applies: Gynecologic cancer cell panel viability, ATPlite luminescence, 48 h; series mostly up to 57.5 µM. The method in brief:
as §1

In another assay the test system is HeLa. Particulars: Gynecologic cancer cell panel viability, ATPlite luminescence, 48 h; series mostly up to 57.5 µM. Put shortly:
as §1

A further assay relates to Hek293T. Particulars: Gynecologic cancer cell panel viability, ATPlite luminescence, 48 h, control line for the selectivity index; series mostly up to 57.5 µM. Put shortly: as §1
Another assay concerns JEG-3. The following applies: Gynecologic cancer cell panel viability, ATPlite luminescence, 48 h; series mostly up to 57.5 µM. Put shortly: as §1
The test system of the next assay is OV90. Particulars: Gynecologic cancer cell panel viability, ATPlite luminescence, 48 h; series mostly up to 57.5 µM. The method in brief: as §1
The next assay concerns PA-1. Particulars: Gynecologic cancer cell panel viability, ATPlite luminescence, 48 h; series mostly up to 57.5 µM. Put shortly:
as §1

Another assay deals with SKOV3. The following applies: Gynecologic cancer cell panel viability, ATPlite luminescence, 48 h; series mostly up to 57.5 µM. Put shortly: as §1
For the next assay, the system named is Tov-21-G. Particulars: Gynecologic cancer cell panel viability, ATPlite luminescence, 48 h; series mostly up to 57.5 µM. The method in brief:
as §1

The next assay has as its system Tov112D. Particulars: Gynecologic cancer cell panel viability, ATPlite luminescence, 48 h; series mostly up to 57.5 µM. Put shortly: as §1

Results filed as inconclusive are left out. A number with no mark means an inactive call. Activity calls are given as the source filed them. Calls come from the whole dose curve; as a rule, active = well fitted cell-killing curve with a large enough effect; inconclusive = small, poorly fitted or top-dose-only effect, or effect the other way; inactive = flat fitted curve, though single readings scatter.
Potency is the fitted concentration of half-maximal effect.

On to `CC(C)=CCC/C(C)=C/Cc1ccc(O)c(C2OC(=O)c3cc(C(=O)O)cc(O)c32)c1O` (stereo not drawn), for which the Potency result in the assay on C33A, with CAOV3, in the assay on CASKI, with Es-2, with HeLa and with Hek293T was “inactive” in each case. Also, the Potency entry in the assay with JEG-3, in the assay on OV90, in the assay with PA-1, in the assay on SKOV3, with Tov-21-G and with Tov112D was “inactive” each time.

Turning to `O=C1NC(Cc2c[nH]c3ccccc23)C(=O)NC1Cc1c[nH]c2ccccc12` (stereo not drawn), the Potency result in the assay with C33A, in the assay on CAOV3, in the assay on CASKI, in the assay with Es-2, with HeLa and with Hek293T was “inactive” throughout. Also, the Potency result in the assay with JEG-3, with OV90, with PA-1, in the assay on SKOV3, with Tov-21-G and in the assay with Tov112D was “inactive” in each case.

For `CC1CCN(C(=O)CC#N)CC1N(C)c1ncnc2[nH]ccc12` (stereo not drawn), the Potency result in the assay on C33A, with CAOV3, in the assay on CASKI, in the assay with Es-2, in the assay on HeLa and in the assay with Hek293T was “inactive” throughout. For the same compound, the Potency result in the assay on JEG-3, in the assay with OV90, with PA-1, with SKOV3, in the assay on Tov-21-G and in the assay on Tov112D was “inactive” in each case.

Regarding `COc1ccc(Cl)c(Nc2nc3ccccc3nc2NS(=O)(=O)c2cccc(NC(=O)C(C)(C)N)c2)c1`, the Potency result in the assay with C33A, with CAOV3, in the assay on CASKI, in the assay on Es-2, with HeLa and in the assay on Hek293T was “inactive” in each case. The Potency result in the assay with JEG-3, in the assay with OV90, in the assay on PA-1, in the assay on SKOV3, in the assay with Tov-21-G and in the assay on Tov112D was “inactive” throughout.

As for `COC(=O)CCc1cc2ccoc2c(OC)c1O[C@@H]1O[C@H](CO)[C@@H](O)[C@H](O)[C@H]1O`, the Potency result in the assay with C33A, in the assay on CAOV3, with CASKI, with Es-2, in the assay with HeLa and in the assay on Hek293T was “inactive” throughout. Moreover, the Potency entry in the assay on JEG-3, with OV90, in the assay on PA-1, with SKOV3, in the assay with Tov-21-G and with Tov112D was “inactive” each time.

On to `CC1=C(C(=O)O)/C(=C\CO[C@@H]2O[C@H](CO)[C@@H](O)[C@H](O)[C@H]2O)C(OC(=O)/C=C/c2ccc(O)cc2)C1` (stereo partly drawn), for which the Potency result with C33A, in the assay with CAOV3, in the assay on CASKI, in the assay with Es-2, in the assay on HeLa and in the assay with Hek293T was “inactive” in each case. In addition, the Potency result with JEG-3, with OV90, with PA-1, in the assay on SKOV3, with Tov-21-G and in the assay on Tov112D was “inactive” in each case.

In the case of `OC[C@H]1O[C@@H](OCCc2ccccc2)[C@H](O[C@@H]2OC[C@](O)(CO)[C@H]2O)[C@@H](O)[C@@H]1O`, the Potency result with C33A, in the assay on CAOV3, with CASKI, in the assay with Es-2, with HeLa and with Hek293T was “inactive” each time. Moreover, the Potency entry in the assay with JEG-3, in the assay with OV90, in the assay on PA-1, in the assay with SKOV3, in the assay with Tov-21-G and with Tov112D was “inactive” throughout.

Regarding `CC(O)CCC1C(CO[C@@H]2O[C@H](CO)[C@@H](O)[C@H](O)[C@H]2O)CC(O)CC1(C)C` (stereo partly drawn), the Potency entry with C33A, with CAOV3, in the assay with CASKI, in the assay with Es-2, in the assay with HeLa and with Hek293T was “inactive” in each case. Further, the Potency entry in the assay on JEG-3, in the assay on OV90, with PA-1, in the assay on SKOV3, in the assay on Tov-21-G and in the assay on Tov112D was “inactive” in each case.

For `COC(=O)CCSCc1ccc(-c2onc(C)c2NC(=O)OC(C)c2ccccc2Cl)cc1` (stereo not drawn), the Potency result with C33A, in the assay with CAOV3, in the assay on CASKI, in the assay with Es-2, in the assay with HeLa and with Hek293T was “inactive” in each case. Further, the Potency result with JEG-3, with OV90, with PA-1, in the assay on SKOV3, in the assay on Tov-21-G and in the assay on Tov112D was “inactive” in each case.

In the case of `CC(=O)CC1CCC(C(C)C(=O)OCC(O)CO)O1` (stereo not drawn), the Potency entry in the assay on C33A, in the assay on CAOV3, with CASKI, with Es-2, with HeLa and in the assay on Hek293T was “inactive” throughout. For the same compound, the Potency entry in the assay with JEG-3, in the assay on OV90, in the assay with PA-1, in the assay on SKOV3, in the assay with Tov-21-G and with Tov112D was “inactive” each time.

Turning to `CC1=C(C(=O)O)/C(=C\CO[C@@H]2O[C@H](CO)[C@@H](O)[C@H](O)[C@H]2O)C(OC(=O)/C=C\c2ccc(O)cc2)C1` (stereo partly drawn), the Potency result in the assay with C33A, in the assay on CAOV3, in the assay with CASKI, in the assay on Es-2, with HeLa and in the assay with Hek293T was “inactive” throughout. Besides, the Potency result in the assay on JEG-3, in the assay on OV90, in the assay with PA-1, in the assay with SKOV3, with Tov-21-G and with Tov112D was “inactive” in each case.

Take `COc1c/c(=C2\C=c3ccccc3=N2)[nH]/c1=C\c1[nH]c(C)cc1C`: the Potency is 1.41 µM (active) in the assay on C33A; 10 µM (active) with CAOV3; 12.6 µM (active) in the assay on CASKI; 2.51 µM (active) with Es-2; 10 µM (active) in the assay on HeLa; 6.31 µM (active) in the assay on Hek293T. The Potency in the assay on JEG-3 was 7.94 µM (active); with OV90, 2.24 µM (active); in the assay with PA-1, 2 µM (active); in the assay on SKOV3, 10 µM (active); in the assay with Tov-21-G, 14.1 µM (active); with Tov112D, 3.55 µM (active).

With `COc1cc(/C=C/C(=O)OC[C@H]2O[C@@](CO)(O[C@H]3O[C@H](CO)[C@@H](O)[C@H](O)[C@H]3O)[C@@H](OC(=O)/C=C/c3ccc(O)c(OC)c3)[C@@H]2O)ccc1O`, the Potency result in the assay with C33A, in the assay with CAOV3, with CASKI, in the assay with Es-2, in the assay on HeLa and in the assay with Hek293T was “inactive” throughout. The Potency result with JEG-3, with OV90, with PA-1, in the assay on SKOV3, with Tov-21-G and with Tov112D was “inactive” in each case.

As for `C=C1C(O)C[C@@H]2C(C(=O)O)=CO[C@@H](O[C@@H]3O[C@H](CO)[C@@H](O)[C@H](O)[C@H]3OC(=O)c3ccc(O)cc3)[C@H]12` (stereo partly drawn), the Potency entry in the assay on C33A, in the assay on CAOV3, with CASKI, with Es-2, in the assay with HeLa and in the assay on Hek293T was “inactive” in each case. The Potency entry in the assay with JEG-3, in the assay with OV90, with PA-1, in the assay on SKOV3, in the assay on Tov-21-G and in the assay with Tov112D was “inactive” each time.
